Drawing on the supplement of paper PMC10849652, this text covers log2 fold change for 29 targets.

For some assays here: Targets with a hit are over-represented here; the source holds about 7,900 in all. For some assays here: About 0.6% of all pairs of compound and target were hits. Unmarked numbers belong to inactive results. For some assays here: The full data set covers some 8,800 targets. This sample favours those with a hit. For some assays here: About 0.5% of all pairs of compound and target were hits.

Compound in assay [1]: C1=CC=C(C=C1)[C@H](COC2=CC3=C(C=C2)NC(=O)N3)NC(=O)C4=CC=CN(C4=O)CC5=CC(=C(C=C5)F)F
Put plainly: log2 fold change, soluble protein after heating vs DMSO (PISA); higher = thermal stabilisation; K562 lysate, 10 uM; active = over 0.2 and 3.5 SD of the protein, either way, in both replicates (recomputed). An outline of the steps:
(§1)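 Quantification was by TMTpro 16plex LC-MS/MS with equalised channel sums, applied to the supernatant after 21,000xg for 90 min. Samples were crude K562 extract at 1 mg/mL protein in PBS pH 7.4 with 1 mM MgCl2, treated with 10 μM compound for 30 min, heated for 3 min across 48°C-58°C, pooled and brought to 0.5% NP-40 at 4°C. Values are log-two fold changes in thermal stability relative to solvent controls, from duplicates.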

Compound in assay [2]: CC1=C(SC2=C1C(=N[C@H](C3=NN=C(N32)C)CC(=O)N)C4=CC=C(C=C4)Cl)C
The description is as above. The gist of the method: as §1

Compound in assay [3]: CC1=C2C(=CC=C1)N=C(N(C2=O)C3=CC=CC=C3C)CN4C=NC5=C(N=CN=C54)N
Described as above. An outline of the steps: as §1

Compound in assay [4]: c1ccc([C@@H]2C[C@H]2NC2CCNCC2)cc1
Described as above. An outline of the steps:
as §1

Compound in assay [5]: C1=CC=C(C=C1)[C@H](COC2=CC3=C(C=C2)NC(=O)N3)NC(=O)C4=CC=CN(C4=O)CC5=CC(=C(C=C5)F)F
Put plainly: log2 fold change, soluble protein after heating vs DMSO (PISA); higher = thermal stabilisation; K562 cells, 10 uM, 30 min; active = over 0.2 and 3.5 SD of the protein, either way, in both replicates (recomputed). The gist of the method: (§2)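 K562 cells at 2×10^6 cells/mL were exposed to 10 μM compound for 30 min, then aliquots were heated for 3 min across 48°C-58°C, pooled, and extracted in PBS containing 0.5% NP-40 at 4°C. The supernatant after 21,000xg for 90 min was taken as soluble protein and measured by TMTpro 16plex LC-MS/MS with channel sums equalised. Thermal stability is reported relative to control samples, with values from duplicates. Fold changes are given on a log2 scale.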

Compound in assay [6]: CC1=C(SC2=C1C(=N[C@H](C3=NN=C(N32)C)CC(=O)N)C4=CC=C(C=C4)Cl)C
The assay is described as above. An outline of the steps:
as §2

Compound in assay [7]: CC1=C2C(=CC=C1)N=C(N(C2=O)C3=CC=CC=C3C)CN4C=NC5=C(N=CN=C54)N
The assay is described as above. An outline of the steps:
as §2

Compound in assay [8]: Cc1sc2c(c1C)C(c1ccc(Cl)cc1)=N[C@@H](CC(=O)OC(C)(C)C)c1nnc(C)n1-2
The assay is described as above. The gist of the method: as §2

Compound in assay [9]: c1ccc([C@@H]2C[C@H]2NC2CCNCC2)cc1
The description is as above. An outline of the steps:
as §2

Compound in assay [10]: Cc1sc2c(c1C)C(c1ccc(Cl)cc1)=N[C@@H](CC(=O)OC(C)(C)C)c1nnc(C)n1-2
The experiment in a line: log2 fold change, soluble protein after heating vs DMSO (PISA); higher = thermal stabilisation; K562 lysate, 10 uM; active = over 0.2 and 3.5 SD of the protein, either way, in both replicates (recomputed). An outline of the steps:
as §1

UniProt Q8N302, sequence (Q8N302 whole entry, looked up): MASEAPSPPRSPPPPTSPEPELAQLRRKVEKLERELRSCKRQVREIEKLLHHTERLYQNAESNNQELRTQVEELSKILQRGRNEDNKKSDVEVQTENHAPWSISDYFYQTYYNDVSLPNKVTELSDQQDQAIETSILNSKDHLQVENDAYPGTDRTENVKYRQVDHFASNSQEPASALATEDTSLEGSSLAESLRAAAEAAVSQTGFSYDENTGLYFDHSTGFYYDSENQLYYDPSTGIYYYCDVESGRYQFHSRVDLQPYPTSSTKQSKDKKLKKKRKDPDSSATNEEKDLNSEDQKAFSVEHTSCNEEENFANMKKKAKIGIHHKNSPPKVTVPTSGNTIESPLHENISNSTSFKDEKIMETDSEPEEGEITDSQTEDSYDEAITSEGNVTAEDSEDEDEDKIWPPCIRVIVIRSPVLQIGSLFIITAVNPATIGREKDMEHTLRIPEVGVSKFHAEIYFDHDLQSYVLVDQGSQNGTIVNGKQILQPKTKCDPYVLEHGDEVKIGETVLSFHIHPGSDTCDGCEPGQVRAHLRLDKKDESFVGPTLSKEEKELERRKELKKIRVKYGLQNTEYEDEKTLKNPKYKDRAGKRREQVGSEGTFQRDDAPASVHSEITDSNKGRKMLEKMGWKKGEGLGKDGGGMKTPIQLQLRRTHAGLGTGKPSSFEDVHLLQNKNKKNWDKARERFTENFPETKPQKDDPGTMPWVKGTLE
UniProt Q96EC8, sequence (Q96EC8 whole entry, looked up): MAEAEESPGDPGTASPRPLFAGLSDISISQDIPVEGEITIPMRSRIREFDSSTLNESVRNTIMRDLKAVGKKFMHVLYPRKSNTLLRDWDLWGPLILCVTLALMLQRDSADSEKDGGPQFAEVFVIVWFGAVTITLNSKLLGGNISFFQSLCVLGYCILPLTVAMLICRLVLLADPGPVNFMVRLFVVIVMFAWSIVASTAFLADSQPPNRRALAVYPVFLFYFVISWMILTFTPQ
UniProt Q14202, sequence (Q14202 whole entry, looked up): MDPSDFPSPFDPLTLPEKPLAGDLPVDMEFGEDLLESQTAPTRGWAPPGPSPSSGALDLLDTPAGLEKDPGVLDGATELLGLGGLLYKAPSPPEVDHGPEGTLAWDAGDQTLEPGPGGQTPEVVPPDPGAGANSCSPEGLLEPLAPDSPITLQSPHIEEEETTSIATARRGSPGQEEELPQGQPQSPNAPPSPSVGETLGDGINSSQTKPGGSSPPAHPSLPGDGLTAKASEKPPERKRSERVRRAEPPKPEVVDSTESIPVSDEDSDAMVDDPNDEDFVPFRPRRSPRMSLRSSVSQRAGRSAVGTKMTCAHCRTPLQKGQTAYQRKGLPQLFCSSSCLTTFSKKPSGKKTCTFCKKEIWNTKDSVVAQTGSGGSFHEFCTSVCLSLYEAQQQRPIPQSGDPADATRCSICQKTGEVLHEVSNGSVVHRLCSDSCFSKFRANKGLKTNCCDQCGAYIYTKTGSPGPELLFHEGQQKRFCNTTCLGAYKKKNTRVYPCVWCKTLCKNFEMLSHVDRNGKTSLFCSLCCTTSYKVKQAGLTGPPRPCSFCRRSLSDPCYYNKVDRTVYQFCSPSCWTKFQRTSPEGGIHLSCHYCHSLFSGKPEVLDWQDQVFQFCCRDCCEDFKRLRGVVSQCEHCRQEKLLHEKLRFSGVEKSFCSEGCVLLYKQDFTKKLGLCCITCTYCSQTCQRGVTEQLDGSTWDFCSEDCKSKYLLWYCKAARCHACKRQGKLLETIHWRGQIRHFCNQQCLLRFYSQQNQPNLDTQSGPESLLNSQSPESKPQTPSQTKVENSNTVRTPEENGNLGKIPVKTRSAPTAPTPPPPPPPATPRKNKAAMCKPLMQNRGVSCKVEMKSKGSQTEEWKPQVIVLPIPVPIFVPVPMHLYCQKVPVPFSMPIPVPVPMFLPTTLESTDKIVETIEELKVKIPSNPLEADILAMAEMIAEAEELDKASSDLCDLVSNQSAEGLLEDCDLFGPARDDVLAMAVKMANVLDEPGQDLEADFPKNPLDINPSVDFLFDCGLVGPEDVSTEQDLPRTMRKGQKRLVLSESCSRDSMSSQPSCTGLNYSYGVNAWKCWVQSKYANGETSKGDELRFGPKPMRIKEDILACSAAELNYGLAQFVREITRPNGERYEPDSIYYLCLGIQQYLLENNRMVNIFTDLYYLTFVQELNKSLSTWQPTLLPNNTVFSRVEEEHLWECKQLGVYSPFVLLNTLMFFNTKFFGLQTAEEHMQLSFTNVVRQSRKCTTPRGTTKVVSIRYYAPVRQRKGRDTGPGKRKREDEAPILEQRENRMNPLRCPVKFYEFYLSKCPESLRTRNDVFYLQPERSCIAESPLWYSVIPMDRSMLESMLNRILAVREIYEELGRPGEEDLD
UniProt Q9P1F3, sequence (Q9P1F3 whole entry, looked up): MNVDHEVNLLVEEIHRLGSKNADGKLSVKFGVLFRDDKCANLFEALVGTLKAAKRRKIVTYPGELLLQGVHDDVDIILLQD
UniProt P28288, sequence (P28288 whole entry, looked up): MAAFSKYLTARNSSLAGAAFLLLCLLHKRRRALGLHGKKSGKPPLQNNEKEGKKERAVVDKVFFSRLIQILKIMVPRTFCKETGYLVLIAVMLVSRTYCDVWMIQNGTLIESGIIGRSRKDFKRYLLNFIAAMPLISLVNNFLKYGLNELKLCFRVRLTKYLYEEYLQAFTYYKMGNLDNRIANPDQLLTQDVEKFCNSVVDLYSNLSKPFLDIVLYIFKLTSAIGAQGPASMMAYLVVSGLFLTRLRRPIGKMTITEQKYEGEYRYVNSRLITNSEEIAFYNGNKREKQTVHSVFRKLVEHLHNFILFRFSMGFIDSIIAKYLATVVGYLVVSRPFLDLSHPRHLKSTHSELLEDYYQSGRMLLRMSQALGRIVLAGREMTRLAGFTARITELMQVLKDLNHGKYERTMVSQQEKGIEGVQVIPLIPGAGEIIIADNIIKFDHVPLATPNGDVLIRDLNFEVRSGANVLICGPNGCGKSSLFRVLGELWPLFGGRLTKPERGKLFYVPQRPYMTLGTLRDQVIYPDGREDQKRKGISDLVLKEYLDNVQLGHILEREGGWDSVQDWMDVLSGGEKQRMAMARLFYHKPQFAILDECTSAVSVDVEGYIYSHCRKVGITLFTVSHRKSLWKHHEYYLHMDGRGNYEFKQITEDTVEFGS
UniProt P63104, sequence (P63104 whole entry, looked up): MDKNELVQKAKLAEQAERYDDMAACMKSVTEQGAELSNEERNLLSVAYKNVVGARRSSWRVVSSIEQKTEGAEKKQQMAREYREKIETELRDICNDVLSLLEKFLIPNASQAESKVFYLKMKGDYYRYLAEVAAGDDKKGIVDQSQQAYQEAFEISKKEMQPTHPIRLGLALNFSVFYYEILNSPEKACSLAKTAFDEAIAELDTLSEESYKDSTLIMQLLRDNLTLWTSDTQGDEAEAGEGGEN
UniProt Q9ULJ3, sequence (Q9ULJ3 whole entry, looked up): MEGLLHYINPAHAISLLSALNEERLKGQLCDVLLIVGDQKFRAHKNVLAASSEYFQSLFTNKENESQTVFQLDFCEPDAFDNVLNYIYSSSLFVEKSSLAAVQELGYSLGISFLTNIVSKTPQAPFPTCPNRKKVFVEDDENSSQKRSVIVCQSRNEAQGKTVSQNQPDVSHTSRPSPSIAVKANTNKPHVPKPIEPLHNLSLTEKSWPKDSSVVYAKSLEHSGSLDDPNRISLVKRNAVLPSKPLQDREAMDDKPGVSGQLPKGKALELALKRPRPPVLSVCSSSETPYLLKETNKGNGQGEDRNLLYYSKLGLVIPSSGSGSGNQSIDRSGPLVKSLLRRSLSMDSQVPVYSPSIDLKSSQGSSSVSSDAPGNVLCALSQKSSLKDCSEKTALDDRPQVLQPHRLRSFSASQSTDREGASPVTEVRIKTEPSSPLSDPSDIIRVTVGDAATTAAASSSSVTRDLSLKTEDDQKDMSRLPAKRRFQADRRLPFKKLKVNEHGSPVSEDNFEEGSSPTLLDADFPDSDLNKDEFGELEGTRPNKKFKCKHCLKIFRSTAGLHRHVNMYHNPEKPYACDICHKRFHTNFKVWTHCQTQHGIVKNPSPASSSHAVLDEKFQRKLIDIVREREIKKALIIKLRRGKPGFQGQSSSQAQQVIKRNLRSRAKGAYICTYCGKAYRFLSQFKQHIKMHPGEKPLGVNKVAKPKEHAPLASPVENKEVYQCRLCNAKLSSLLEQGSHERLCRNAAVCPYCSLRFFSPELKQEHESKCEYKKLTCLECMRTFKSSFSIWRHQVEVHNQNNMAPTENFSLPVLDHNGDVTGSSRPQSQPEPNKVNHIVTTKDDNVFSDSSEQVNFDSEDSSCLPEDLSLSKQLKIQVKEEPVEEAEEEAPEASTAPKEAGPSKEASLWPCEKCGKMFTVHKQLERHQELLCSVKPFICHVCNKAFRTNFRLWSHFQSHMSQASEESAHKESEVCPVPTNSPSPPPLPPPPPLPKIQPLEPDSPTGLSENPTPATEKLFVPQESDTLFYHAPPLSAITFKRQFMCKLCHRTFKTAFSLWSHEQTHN
UniProt Q8NAF0, sequence (Q8NAF0 whole entry, looked up): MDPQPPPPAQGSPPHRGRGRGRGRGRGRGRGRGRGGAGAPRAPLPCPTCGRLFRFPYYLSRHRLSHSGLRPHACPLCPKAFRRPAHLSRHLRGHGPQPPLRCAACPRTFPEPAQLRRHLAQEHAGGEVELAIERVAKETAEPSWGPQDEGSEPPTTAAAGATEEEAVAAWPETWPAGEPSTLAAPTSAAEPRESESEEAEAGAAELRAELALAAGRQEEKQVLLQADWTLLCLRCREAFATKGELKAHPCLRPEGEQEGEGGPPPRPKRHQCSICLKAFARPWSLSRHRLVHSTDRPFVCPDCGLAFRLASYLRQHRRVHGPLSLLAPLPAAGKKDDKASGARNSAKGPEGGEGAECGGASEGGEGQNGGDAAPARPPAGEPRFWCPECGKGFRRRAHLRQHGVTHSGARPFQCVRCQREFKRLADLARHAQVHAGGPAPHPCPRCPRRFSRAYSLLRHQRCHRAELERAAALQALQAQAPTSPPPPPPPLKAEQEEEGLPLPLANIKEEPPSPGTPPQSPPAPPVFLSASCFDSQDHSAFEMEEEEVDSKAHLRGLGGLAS

ACLY isoform 2 (UniProt P53396): the log2 fold change is 0.099 in assay [1], -0.01 in assay [2], 0.023 in assay [3] and -0.325 in assay [4].
Regarding AGGF1 (UniProt Q8N302), the log2 fold change in assay [1] is 0.042; in assay [2], 0.049; in [3], 0.024; in assay [4], -0.149.
As for ZNF609 (UniProt O15014), the log2 fold change is 0.035 in assay [5]; -0.008 in assay [6]; 0.148 in [7]; 0.14 in assay [8]; 0.073 in assay [9].
On the same counts, the results for YIPF5 isoform 3 (UniProt Q969M3) are 0, 0.025, 0.018, 0.002 and 0.08.
On the same counts, the results for ZBTB21 (UniProt Q9ULJ3) are -0.215, -0.152, 0.058, 0.244 and 0.006.
ANP32E isoform 3 (UniProt Q9BTT0): the log2 fold change is 0.003 in [1], 0.09 in assay [2], 0.015 in assay [3] and -0.39 in assay [4].
As to YWHAQ (UniProt P27348), the log2 fold change in assay [5] was -0.031; in assay [6], 0.009; in assay [7], -0.152; in [8], -0.089; in [9], -0.083.
For the target YWHAZ (UniProt P63104), the log2 fold change in [5] is -0.012; in assay [6] it was 0.035; in [7] it was -0.031; in assay [8] it was -0.033; in assay [9], -0.025.
In the case of ACAT1, A0A5F9ZHJ0, the log2 fold change in assay [4] was -0.06.
Take ZNF579 (UniProt Q8NAF0): the log2 fold change was 0.05 in [5]; -0.074 in assay [6]; -0.025 in assay [7]; 0.151 in [8]; -0.147 in assay [9].
AP5B1 (UniProt Q2VPB7): the log2 fold change in assay [1] is 0.079; in assay [2] it was -0.023; in assay [10] it was -0.044; in assay [4], -0.003.
Turning to ALKBH7 (UniProt Q9BT30), the log2 fold change in assay [10] is -0.012; in [4], -0.014.
For the target ABRACL (UniProt Q9P1F3), the log2 fold change in assay [1] was 0.052; in assay [2] it was -0.221; in [10] it was 0.054; in assay [4], 0.075.
Consider ACYP2 (UniProt P14621), for which the log2 fold change was -0.061 in [1], -0.032 in assay [2], 0.011 in assay [3] and 0.118 in [4].
For AP3D1 isoform 2 (UniProt O14617), the log2 fold change is -0.009 in assay [3] and 0.061 in [4].
ANXA2 (UniProt H0YL33): the log2 fold change in [1] is 0.079; in assay [2] it was -0.079; in assay [10] it was -0.135; in assay [4], 0.466.
Turning to ALDH18A1 isoform 2 (UniProt P54886), the log2 fold change was 0.229 in assay [3] and -0.068 in [10].
Take ARHGEF2 (UniProt V9GYF0): the log2 fold change in assay [3] is 0.098; in assay [10], 0.105.
ALG13 isoform 2 (UniProt Q9NP73): in [4], the log2 fold change was -0.109.
For the target YIPF6 (UniProt Q96EC8), the log2 fold change was 0.062 in assay [5]; -0.04 in assay [6]; 0.114 in [7]; 0.103 in [8]; 0.015 in assay [9].
ANKRD30A (UniProt Q9BXX3): the log2 fold change in assay [1] was -0.04; in [2] it was -0.051; in assay [10], -0.03; in assay [4] it was 0.064.
Take AGPAT2 (UniProt O15120): the values for the log2 fold change in [3] and in assay [4] were -0.11 and 0.034, respectively.
With YES1 (UniProt P07947), the log2 fold change in assay [5] was 0.025; in assay [6], -0.056; in assay [7], 0.126; in [8] it was -0.005; in [9], -0.038.
Regarding ALKBH1 (UniProt Q13686), the log2 fold change is -0.036 in assay [3], -0.001 in [10] and 0.051 in assay [4].
For ABCD3 (UniProt P28288), the log2 fold change is 0.178 in assay [1]; -0.094 in assay [2]; 0.016 in assay [3]; 0.013 in assay [10]; 0.01 in assay [4].
ZMYM3 (UniProt Q14202): the log2 fold change in assay [5] was -0.03; in assay [6] it was 0.055; in assay [7], -0.02; in assay [8] it was 0.043; in assay [9], 0.103.
For ACVR1 (UniProt Q04771), the log2 fold change was -0.052 in [1], -0.055 in [2], -0.102 in assay [10] and -0.126 in [4].
In the case of ABHD11 (UniProt Q8NFV4), the log2 fold change in [1] was 0.072; in [2] it was -0.031; in [3], 0.028; in [10], -0.021; in assay [4] it was -0.098.
Turning to ANKRD44 isoform 2 (UniProt Q8N8A2), the log2 fold change in [1] was -0.032; in assay [2], -0.045; in assay [3], 0.019; in assay [4] it was -1 (active).
